Measured values: article PMC5540273 (PLoS ONE, 2017)

Experiments:
Settings in all cases: concentration: 1 μM, replicates: in singlicate; n = 1
PRKCQ = test system: PRKCQ
PRKD1 = test system: PRKD1
PRKD2 = test system: PRKD2
PRKD3 = test system: PRKD3
PRKG1 = test system: PRKG1
PRKG2 = test system: PRKG2
PRKR = test system: T1, PRKR
T1 construct: gene EIF2AK2

PRKX = test system: PRKX
PRP4 = test system: PRP4
PYK2 = test system: T2, PYK2
T2 construct: gene PTK2B
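Also: KINOMEscan kinase panel screen.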

Structure (SMILES) | %Inh (PRKCQ) | %Inh (PRKD1) | %Inh (PRKD2) | %Inh (PRKD3) | %Inh (PRKG1) | %Inh (PRKG2) | %Inh (PRKR) | %Inh (PRKX) | %Inh (PRP4) | %Inh (PYK2)
Cc1cccc(-c2nc(Nc3cccc(C(N)=O)c3)c3ccccc3n2)n1 [GW876019] | 0% | 64% | 66% | 87% | 0% | 0% | 6% | 0% | 11% | 6%
Cl.O=C(Nc1cccc(-c2nn3ncccc3c2-c2ccnc(Nc3cccnc3)n2)c1)c1c(F)cccc1F [GSK312879] | 25% | 0% | 0% | 25% | 16% | 0% | 0% | 3% | 11% | 0%
COc1cccc(-c2cc(-c3c[nH]nc3-c3ccccn3)ccn2)c1 [GW680338] | 2% | 62% | 47% | 34% | 6% | 0% | 0% | 0% | 26% | 0%
COc1cc(Nc2nccc(N3CCC(NC(=O)Nc4cc(C)ccc4C)C3)n2)cc(OC)c1OC (stereo not drawn) [GSK1379762] | 0% | 0% | 0% | 37% | 0% | 0% | 0% | 41% | 43% | 3%
Cl.NC(=O)c1cccc(Nc2nccc(Nc3ccc(Oc4cccc(Cl)c4)c(Cl)c3)n2)c1 [GW659008] | 0% | 0% | 6% | 0% | 0% | 3% | 0% | 15% | 18% | 15%
Cn1ccc2ncnc(Oc3ccc(NC(=O)Nc4ccccc4)cc3)c21 | 13% | 0% | 2% | 0% | 7% | 31% | 0% | 0% | 0% | 0%
CCn1c(-c2cccnc2O)nc2cnccc21 [SB-736715] | 0% | 0% | 0% | 0% | 0% | 0% | 0% | 0% | 0% | 0%
C[C@@H]1CCCCN1c1cc(-c2ccc3c(N)n[nH]c3c2)nc(N)n1 [GSK2258759] | 0% | 0% | 3% | 0% | 0% | 14% | 21% | 15% | 1% | 0%
CN(C)CCN(C)C(=O)c1cc(-c2ccncc2)c(-c2ccc(Cl)c(O)c2)o1.Cl.Cl [SB-710397] | 3% | 0% | 57% | 12% | 0% | 0% | 0% | 0% | 60% | 12%
Cc1cccc(-c2nc(C)cc(Nc3ccncc3)n2)n1 [GSK257997] | 0% | 78% | 80% | 85% | 0% | 6% | 0% | 1% | 13% | 0%
O=C(Nc1ccc2c(c1)OCO2)NC1CCN(c2ccnc(Nc3ccc(F)cc3)n2)C1 (stereo not drawn) [GSK1379724] | 0% | 16% | 5% | 0% | 0% | 0% | 0% | 0% | 17% | 0%
Cn1cncc1-c1ccc2ncnc(Nc3ccc(OCc4ccccc4)cc3)c2c1 [GW320571] | 16% | 26% | 5% | 15% | 26% | 0% | 0% | 4% | 0% | 34%
Cl.Oc1ccc(-c2nc(-c3ccccc3)[nH]c2-c2ccncc2)cc1 [SB-428218] | 0% | 0% | 9% | 0% | 12% | 0% | 0% | 0% | 57% | 0%
CCCc1ccc(S(=O)(=O)NC2CCN(c3ccnc(Nc4ccc(F)cc4)n3)C2)cc1 (stereo not drawn) [GSK1379715] | 27% | 1% | 0% | 0% | 0% | 0% | 0% | 1% | 20% | 0%
Cn1ccc2ncnc(Oc3ccc(Nc4nc5ccccc5[nH]4)cc3)c21 | 0% | 44% | 8% | 0% | 0% | 0% | 0% | 3% | 25% | 41%
Cc1cc(-c2ccc3c(c2)CC[C@@H](N[C@@H](C)c2ccccc2)C3)cnc1N.Cl [GW412617] | 36% | 18% | 21% | 0% | 9% | 0% | 0% | 12% | 0% | 12%
O=C(Nc1n[nH]c2nc(-c3nccs3)c(Br)cc12)C1CCCC1 [SB-742609] | 4% | 0% | 0% | 0% | 2% | 0% | 5% | 0% | 13% | 9%
COc1ccc2nc(-c3cccc(C)n3)nc(Nc3ccncc3)c2c1 [GSK204919] | 44% | 92.4% | 98.8% | 100% | 8% | 0% | 0% | 7% | 8% | 9%
